High-throughput results: PubChem, several laboratories
ABHD5-PLIN5 inh: ABHD5-PLIN5 protein interaction inhibition; actives 0.78% (n = 360,000); inhibition, % at 4 µM; Split G. princeps luciferase complementation, luminescence, 4 h; Q00G26+Q8WTS1;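 active = inhibition above the mean inhibition across every tested compound plus 3 SD, cut at about 22% in these data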;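 note: 0% = DMSO only wells and the 100% control is not disclosed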
rCAG RNA binder: binds r(CAG) RNA repeats; actives 1.3% (n = 370,000); AID 651821; r(CAG) RNA repeat, TO-PRO-1 dye displacement fluorescence; inhibition, % at 3 µM;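 active = inhibition above the plate cutoff, the mean of all test compounds on that plate plus 3 SD, cut at about 35% in these data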;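 note: 0% = DMSO alone and 100% = 100 µM mitoxantrone as full dye displacement; higher means more dye released from RNA so lower well fluorescence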
LANA-H2A inh: blocks KSHV LANA binding to histone H2A/H2B; Q9QR71; cell-free LANA-H2A/H2B peptide, fluorescence polarization; inhibition, % (no concentration beside the values); actives 0.6% (n = 320,000); AID 2629; in the data active = inhibition mostly above about 10%, no sharp cut-off; inactive = mostly below about 6.7%
ALR inh: human ALR oxidase inhibition via reduced H2O2; actives 3.8% (n = 290,000); inhibition, % (no concentration beside the values); purified ALR, DTT oxidation, H2O2 HRP-luminol luminescence; P55789;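 active = mean replicate inhibition above about 79%, with every replicate also reaching it, limit read from the data; inconclusive = only one of the two criteria met; inactive = mean below limit and not every replicate reaching it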
Target sequence (P55789 whole entry, looked up): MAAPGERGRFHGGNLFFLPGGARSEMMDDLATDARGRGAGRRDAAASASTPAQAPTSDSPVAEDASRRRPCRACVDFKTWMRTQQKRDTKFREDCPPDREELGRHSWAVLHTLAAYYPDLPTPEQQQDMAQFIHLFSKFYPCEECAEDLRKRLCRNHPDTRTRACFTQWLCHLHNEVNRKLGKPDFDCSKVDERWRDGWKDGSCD
Rtt109 HAT inh: blocks Candida albicans Rtt109/Vps75 acetyltransferase activity. inhibition, % at 34.9 µM. AID 540336. actives 0.16% (n = 330,000). purified Rtt109/Vps75, ThioGlo CoA-SH fluorescence, 4 h;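 active = inhibition of at least 50% in every replicate; inconclusive = best replicate reaches 50% inhibition but some replicates fall short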
Target sequence (Q5AAJ8 whole entry, looked up): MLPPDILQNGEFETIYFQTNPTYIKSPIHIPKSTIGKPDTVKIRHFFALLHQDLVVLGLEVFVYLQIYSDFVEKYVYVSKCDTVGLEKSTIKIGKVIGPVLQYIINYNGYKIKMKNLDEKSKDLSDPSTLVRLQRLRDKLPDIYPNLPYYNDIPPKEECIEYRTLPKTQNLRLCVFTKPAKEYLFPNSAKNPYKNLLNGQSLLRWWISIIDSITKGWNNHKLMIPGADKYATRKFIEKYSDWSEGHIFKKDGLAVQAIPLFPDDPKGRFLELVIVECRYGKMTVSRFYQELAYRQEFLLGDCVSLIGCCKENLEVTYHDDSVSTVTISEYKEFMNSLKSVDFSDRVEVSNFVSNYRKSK
PRMT1 inh: PRMT1 (human) inhibition, primary screen; inhibition, % at 2.79 µM; Q99873; actives 1.3% (n = 370,000); recombinant PRMT1, activity-based probe fluorescence polarization; AID 652257;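 active = inhibition above about 21% made by adding two undisclosed values, limit read from the data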
rCAG bind conf: r(CAG) RNA repeat binding, confirmation | AID 652065 | actives 70% (n = 4,300) | shares compounds with rCAG RNA binder | inhibition, % at 3 µM | TO-PRO-1 dye displacement fluorescence;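 active = inhibition above a per-plate cutoff, the mean inhibition of sample wells plus 3 SD, cut at about 35% in these data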;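 note: loss of TO-PRO-1 fluorescence as compound displaces dye from 1x1 AA loop RNA; 0% = DMSO only wells and 100% = 100 µM mitoxantrone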
DNA CAG counter: counter-screen for rCAG RNA binders: DNA CAG dye complex inhibitors; shares compounds with rCAG RNA binder; d(CAG) DNA oligo TO-PRO-1 dye displacement, fluorescence; inhibition, % at 3 µM; actives 94% (n = 4,300); AID 652068;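 active = inhibition above its plate's cutoff, the mean test-well inhibition plus 3 SD, cut at about 4.8% in these data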;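 note: 0% = DNA dye mix with DMSO and 100% = 100 µM mitoxantrone; hits displace the dye from DNA and so lower well fluorescence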
Starred values were filed as active, the others as inactive; ? = inconclusive; · = no result given; ! = not active in a repeat. Shown are actives, neighbours in structure and some others; about 5.9% of the full set was active somewhere.

SMILES | ABHD5-PLIN5 inh | rCAG RNA binder | LANA-H2A inh | ALR inh | Rtt109 HAT inh | PRMT1 inh | rCAG bind conf | DNA CAG counter
Cc1cc(NC(=O)Cc2cccs2)no1 | 0 | 40* | 2 | · | 6 | 7 | 35* | 23*
Cc1ccc(C)n1/N=C1/NC(=O)CS1 | 8 | 36* | -2 | 4 | 18 | 9 | 20 | 9.9*
Cc1ccc2sc(NNC(=O)c3cc(=O)c4ccccc4o3)nc2c1C | -18 | 75* | -2 | 99* | -3 | 10 | 86* | 45*
O=C(CNC(=S)NC(=O)c1ccc(F)cc1)c1ccccc1 | -1 | -1 | 5 | -1 | 0 | 0 | · | ·
O=C(Nc1cccc(C(F)(F)F)c1)c1cc[n+]([O-])cc1 | 4 | 2 | -9 | · | -11 | 1 | · | ·
CC(C)(C)c1ccc(-c2nnc(SCC(=O)Nc3ccc(S(=O)(=O)Nc4nccs4)cc3)n2Cc2ccco2)cc1 | · | 51* | · | · | · | 22* | 47* | 20*
CCOC(=O)Cc1csc(NC(=O)Nc2ccc(Cl)cc2)n1 | -5 | 40* | -2 | 8 | -3 | -4 | 43* | 17*
CN(Cc1ccco1)S(=O)(=O)c1nnc(NC(=O)c2ccc(F)cc2)s1 | 14 | 37* | 2 | -7 | 4 | 5 | 25 | 7.4*
CCCCc1c(-c2ccccc2OC)ncn1Cc1ccc(F)c(F)c1 | · | 1 | · | · | · | -1 | · | ·
S=c1[nH]nc(-c2cc(-c3ccccc3)n[nH]2)n1N=Cc1cccc(Oc2ccccc2)c1 | · | 66* | · | · | · | 9 | 61* | 31*
CCOC(=O)C1(C)CCCCN1C(=O)c1ccoc1 (stereo not drawn) | 9 | 1 | · | · | · | 0 | · | ·
Cc1csc(SCC(=O)Nc2c(C)n(C)n(-c3ccccc3)c2=O)n1 | -10 | -2 | -1 | 0 | 4 | -1 | · | ·
O=C(N[C@@H](Cc1ccccc1)C(=O)NCP(=O)(O)OC(Cc1ccccc1)C(=O)O)OCc1ccccc1 (stereo partly drawn) | · | · | · | · | · | 5 | · | ·
COc1cccc(CNc2nc3cc(-c4ccccc4C)sc3c(=O)n2C)c1OC | -1 | 9 | · | · | · | -6 | · | ·
O=S(=O)(Nc1cccc(-n2cnnn2)c1)c1cc(Br)ccc1Br | 9 | 36* | 3 | 1 | -2 | 1 | 21 | 4.9*
C[C@H]1CN([C@@H](C)CO)S(=O)(=O)c2ccc(Br)cc2O[C@@H]1CN(C)C(=O)CCN1CCCCC1 | 8 | 5 | · | · | · | -5 | · | ·
CC(=O)CC[C@@H]1CC[C@]2(CCCN(C(=O)C3CCCCC3)C2)O1 | · | -1 | · | · | · | -2 | · | ·
COC(=O)c1ccc(NS(=O)(=O)c2ccc3c(c2)oc(=O)n3C)cc1 | -3 | 3 | 2 | · | -5 | 7 | · | ·
COc1cc(/C=C/C(=O)O)cc(S(=O)(=O)Nc2ccc3nc(SC)sc3c2)c1OC | -1 | 50* | -7 | · | -1 | 7 | 32 | 9.6*
COc1cccc(C(=O)Nc2nnc(S(=O)(=O)N(C)Cc3ccc(F)cc3)s2)c1 | -4 | 70* | -1 | 84* | 9 | 1 | 65* | 25*
Cc1ccc(S(=O)(=O)Nc2nc3ccccc3nc2N2CCN(c3ccccc3F)CC2)cc1 | -3 | 54* | 5 | -6 | 0 | 3 | 68* | 28*
COc1ccc2sc(-c3ccccc3OC)c(-c3ccc(OCCN(C)C)cc3)c2c1 | 16 | 6 | · | · | 8 | 1 | · | ·
Cc1ccc2nc(-c3ccc(C#N)cc3)c(Cc3cccc(Cl)c3)n2c1 | 0 | 7 | · | · | · | -5 | · | ·
CCOC(=O)CC1=NN(c2ccccc2)C(=O)/C1=C\c1ccc(OC)cc1OC | 3 | 65* | 5 | -17 | 13 | 1 | 10 | 5.3*
O=C(Nc1cccc(S(=O)(=O)Nc2ccccc2Cl)c1)c1ccc(N2CCCC2)c([N+](=O)[O-])c1 | 2 | 61* | 1 | -1 | -6 | 1 | 44* | 21*
SMILES | ABHD5-PLIN5 inh | rCAG RNA binder | LANA-H2A inh | ALR inh | Rtt109 HAT inh | PRMT1 inh | rCAG bind conf | DNA CAG counter
O=C(CCCN1C(=O)/C(=C/c2ccccc2)SC1=S)Nc1ccc(C(=O)O)c(O)c1 | 8 | 83* | -2 | 4 | 11 | -1 | 80* | 36*
CCOC(=O)c1csc(NC(=O)Nc2cccc(Cl)c2)n1 | -1 | 59* | -5 | -7 | -22 | -3 | 50* | 28*
CCOc1cccc(NC(=O)CSc2sc3c(O)cc(=O)[nH]c3c2C#N)c1 | -4 | 39* | -4 | 99* | 6 | 6 | 23 | 9.4*
O=C(O)c1oc2ccccc2c1CSc1ccc(Cl)cc1 | 3 | 40* | 2 | 10 | 5 | 4 | 23 | 4
CC(C)CC(C(=O)Nc1oc(-c2ccco2)c(-c2ccco2)c1C#N)N1C(=O)c2ccccc2C1=O (stereo not drawn) | 5 | 78* | 0 | 32 | -4 | 25* | 74* | 36*
O=C1CSc2ccc(C(=O)N3CCCC(C(=O)N4CCCC4)C3)cc2N1 (stereo not drawn) | · | 2 | · | · | · | 9 | · | ·
Cc1sc(NC(=O)C2CCCCC2C(=O)O)c(C(N)=O)c1-c1ccc(C(C)C)cc1 (stereo not drawn) | -11 | 37* | -1 | 38 | 20 | 2 | 54* | 16*
Cc1cccc(NC(=O)c2cccc(S(=O)(=O)Nc3ccccc3C(=O)O)c2)c1 | 0 | 52* | 1 | 12 | -2 | -2 | 32 | 7.5*
CCNC(=O)N1CCN(c2ccc(N3CCN(Cc4ccccc4)[C@H](C)C3)c(C)c2)[C@@H](C)C1 | · | 2 | · | · | · | 7 | · | ·
COC(=O)C1=C(C)N(Cc2cccc(C(F)(F)F)c2)C(=NCc2ccc(OC)cc2)NC1c1ccc(Cl)cc1 (stereo not drawn) | · | 8 | · | · | · | 2 | · | ·
Cc1ccc(-n2c(=S)sc3c(=O)n(-c4ccccc4F)c(SCC(=O)O)nc32)cc1C | -8 | 47* | 5 | 21 | 9 | -2 | 46* | 13*
COC(=O)c1ccc2nc(C)c(C)nc2c1 | 1 | 0 | -1 | 2 | -5 | -3 | · | ·
COc1ccccc1N1CCN(C(=O)c2cccc(S(=O)(=O)NCc3cccnc3)c2)CC1 | -6 | -1 | 1 | 12 | -3 | -1 | · | ·
COCCNC(=S)N(C)[C@H]1C[C@H]2c3[nH]c4c(-c5ccc6c(c5)OCO6)cccc4c3CCN2C[C@H]1[C@H](C)O | · | 9 | · | · | · | 3 | · | ·
Cc1cc(C)cc(NC(=S)Nc2cccc3ccccc23)c1 | -10 | 1 | 0 | -16 | 2 | 3 | · | ·
